Compounds without any hit were thinned out: in the full panel of roughly 79,000, 15% have a hit. Activity calls are given as the source filed them. Cut-off read from the data, not from the text of the source: active = growth inhibition above about 70%; inactive = the rest.
What was measured:
[1] = NCI Yeast Anticancer Drug Screen. Data for the wt1 strain (AID 149);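 note: 0% = growth of vehicle-treated wt1 cultures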; conditions: S. cerevisiae wt1 strain (SPY 50644) growth inhibition, hits give high values
In short: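 Growth inhibition read against vehicle controls after compound exposure of the wt1 yeast strain.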

[2] = NCI Yeast Anticancer Drug Screen. Data for the rad50EPP+ strain (AID 151);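 note: 0% = growth of vehicle-treated control cultures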; conditions: S. cerevisiae rad50 mutant strain, hits give high values
In short: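 One strain with a rad50 alteration (rad50EPP+) was compound-treated, its growth then compared to that of vehicle controls.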

[3] = NCI Yeast Anticancer Drug Screen. Data for the mgt1 strain (AID 153); conditions: S. cerevisiae mgt1 mutant growth inhibition, hits give high values
In short: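 After exposure of the mgt1 yeast mutant to compound, growth was measured and reported as inhibition compared with vehicle controls.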

[4] = NCI Yeast Anticancer Drug Screen. Data for the rad50 strain (AID 155);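 note: 0% = growth of vehicle-only cultures of the same strain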; conditions: S. cerevisiae rad50 strain growth inhibition, hits give high values
In short: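 Readout: growth inhibition relative to vehicle-treated cultures. Compound exposure was carried out in a genetically defined yeast strain deficient in DNA damage repair.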

[5] = NCI Yeast Anticancer Drug Screen. Data for the mec2-1 strain (AID 157); conditions: S. cerevisiae mec2-1 strain, hits give high values
In short: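 Test agents were screened against the mec2-1 yeast strain, with defined DNA repair or cell cycle alteration. Growth was scored as inhibition against vehicle-only controls.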

[6] = NCI Yeast Anticancer Drug Screen. Data for the rad14 strain (AID 159);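 note: 0% = growth of vehicle-treated control cultures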; conditions: S. cerevisiae rad14 strain growth inhibition, hits give high values
In short: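 Growth inhibition vs vehicle controls; genetically altered yeast strain (DNA damage repair defect) treated with test compounds.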

[7] = NCI Yeast Anticancer Drug Screen. Data for the sgs1 mgt1 strain (AID 161);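 note: 0% = growth of cultures given vehicle only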; conditions: S. cerevisiae sgs1 mgt1 strain, hits give high values
In short: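 Test agents were incubated with a DNA-repair-mutant yeast strain. Growth was then read and compared against vehicle-treated controls.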

[8] = NCI Yeast Anticancer Drug Screen. Data for the CLN2oe strain (AID 163);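 note: 0% = growth of vehicle-only control cultures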; conditions: S. cerevisiae CLN2oe strain, hits give high values
In short: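 Here, growth inhibition in a cell-cycle-altered yeast strain after compound exposure was quantified against vehicle control growth.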

[9] = NCI Yeast Anticancer Drug Screen. Data for the bub3 strain (AID 167); conditions: S. cerevisiae bub3 mutant strain, hits give high values
In short: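 Readout: yeast growth inhibition, expressed relative to vehicle-only wells. The test organism is a mutant strain from a panel with lesions in DNA repair or checkpoint genes.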

[10] = NCI Yeast Anticancer Drug Screen. Data for the wt2 strain (AID 169);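 note: 0% = growth of vehicle-treated yeast cultures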; conditions: S. cerevisiae wt2 strain growth inhibition, hits give high values
In short: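 Genetically defined yeast strains from a DNA-repair/cell-cycle panel were used. Compound-exposed yeast growth was measured, and the inhibition was calculated relative to vehicle treatment.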

[11] = NCI Yeast Anticancer Drug Screen. Data for the mlh1 strain (AID 171);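 note: 0% = growth of vehicle-treated control cultures of the same strain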; conditions: S. cerevisiae mlh1 strain growth inhibition, hits give high values
In short: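 Here the genetically defined yeast mutant is grown with each compound, and the extent to which its growth falls below that of vehicle-exposed cells is reported.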

[12] = NCI Yeast Anticancer Drug Screen. Data for the sgs1 strain (AID 173);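 note: 0% = growth of vehicle-only control cultures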; conditions: S. cerevisiae sgs1 mutant, hits give high values
In short: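 Relative growth inhibition, referenced to vehicle, was determined in a yeast strain with a defined alteration affecting DNA damage repair or cell cycle control after compound exposure.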

[13] = NCI Yeast Anticancer Drug Screen. Data for the mlh1 rad18 strain (AID 175); conditions: S. cerevisiae mlh1 rad18 strain growth inhibition, hits give high values
In short: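 In this whole-cell yeast screen, a strain with altered DNA damage repair is challenged with compound, and its growth is measured against matched vehicle-treated controls.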

[14] = NCI Yeast Anticancer Drug Screen. Data for the rad18 strain (AID 177); conditions: S. cerevisiae rad18 mutant growth inhibition, hits give high values
In short: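 Screen uses a yeast strain with a defined lesion in DNA damage repair; compound effect is read as loss of growth compared to untreated vehicle cultures.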

[15] = at 5.0 µM (retest, dose inferred, filed as 0.5)
[16] = at 50.0 µM (retest, dose inferred, filed as 5.0)

Measured: growth inhibition

CC(C)c1ccc(C2NC(=S)NC3=C2c2ccccc2C3=O)cc1 (stereo not given)
inactive: [1]; at 1.2 µM 16% | [1]; at 3.7 µM 6% | [1]; at 11.0 µM 18% | [1]; at 33.0 µM 17% | [1]; at 100.0 µM 17% | [2]; at 1.2 µM 23% | [2]; at 3.7 µM 21% | [2]; at 11.0 µM 16% | [2]; at 33.0 µM 15% | [2]; at 100.0 µM 3% | [3]; at 1.2 µM 3% | [3]; at 3.7 µM -4% | [3]; at 11.0 µM 7% | [3]; at 33.0 µM 19% | [3]; at 100.0 µM 50% | [4]; at 1.2 µM 24% | [4]; at 3.7 µM 24% | [4]; [15] 22% | [4]; at 11.0 µM 27% | [4]; at 33.0 µM 32% | [4]; [16] 31% | [4]; at 100.0 µM 54% | [5]; at 1.2 µM 17% | [5]; at 3.7 µM 11% | [5]; [15] -8% | [5]; at 11.0 µM -7% | [5]; at 33.0 µM 9% | [5]; [16] -11% | [5]; at 50.0 µM 64.1% | [5]; at 100.0 µM 28% | [6]; at 1.2 µM -8% | [6]; at 3.7 µM -14% | [6]; at 11.0 µM -18% | [6]; at 33.0 µM -20% | [6]; at 100.0 µM 11% | [7]; [15] 43% | [7]; [16] 24% | [8]; at 1.2 µM -9% | [8]; at 3.7 µM -5% | [8]; at 11.0 µM -5% | [8]; at 33.0 µM -8% | [8]; at 100.0 µM 18% | [9]; at 1.2 µM -3% | [9]; at 3.7 µM 4% | [9]; [15] -25% | [9]; at 11.0 µM 27% | [10]; at 1.2 µM 0% | [10]; at 3.7 µM 1% | [10]; at 11.0 µM 14% | [10]; at 33.0 µM 22% | [10]; at 100.0 µM 41% | [11]; at 1.2 µM 10% | [11]; at 3.7 µM -1% | [11]; at 11.0 µM 3% | [11]; at 33.0 µM 26% | [11]; at 100.0 µM 52% | [12]; at 1.2 µM 23% | [12]; at 3.7 µM 12% | [12]; at 11.0 µM 16% | [12]; at 33.0 µM 26% | [12]; at 100.0 µM 43% | [13]; [15] -36% | [13]; [16] 32% | [14]; at 1.2 µM 2% | [14]; at 3.7 µM 8% | [14]; at 11.0 µM 10% | [14]; at 33.0 µM 13% | [14]; at 100.0 µM 38%
active: [4]; at 50.0 µM 86.8% | [7]; at 50.0 µM 78% | [9]; at 33.0 µM 81% | [9]; [16] 87% | [9]; at 50.0 µM 89.7% | [9]; at 100.0 µM 88% | [13]; at 50.0 µM 74.1%

Reference: PubChem BioAssay (NCI)
